Test results reported in ChEMBL document CHEMBL3988442, “University of Dundee, Small-Polar-MMV Screening Library” (2021).

Each compound was assayed against T1, Arginase-2, mitochondrial (Homo sapiens) (UniProt P78540) (assay: in vitro enzyme assay to detect the production of urea directly proportional to the activity of Arginase II). Conditions: 30 µM.
T1 sequence (whole entry): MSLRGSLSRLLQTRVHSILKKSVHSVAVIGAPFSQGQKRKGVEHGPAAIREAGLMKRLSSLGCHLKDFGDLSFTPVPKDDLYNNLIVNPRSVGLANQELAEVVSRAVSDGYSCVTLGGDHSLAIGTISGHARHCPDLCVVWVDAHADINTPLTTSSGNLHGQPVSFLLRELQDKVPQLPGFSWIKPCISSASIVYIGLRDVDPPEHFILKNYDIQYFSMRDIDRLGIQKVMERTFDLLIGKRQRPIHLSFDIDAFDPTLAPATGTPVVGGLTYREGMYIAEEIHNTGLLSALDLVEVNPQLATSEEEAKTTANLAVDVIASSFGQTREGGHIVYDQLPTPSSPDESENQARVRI
Format: functional
Set-up: scale not given: in the data most compounds retested in dose-response had high values
For `COc1ccccc1Oc1ncccc1CNC(=O)[C@H](C)O`, the Percent Effect was 4.87%.
`CNC(=O)[C@H]1C[C@@H]2CN(C(=O)c3ccncc3)C[C@@H]2N1S(C)(=O)=O` showed a Percent Effect of 4.87%.
Work on `CNC(=O)[C@H]1C[C@@H]2CN(C(=O)c3ccccn3)C[C@@H]2N1S(C)(=O)=O` yielded a Percent Effect of 8.11%.
`CC(C)N(C)C(=O)c1coc(CN2CCN(c3ccccc3F)CC2)n1` was tested, and the Percent Effect was 7.03%.
`CNC(=O)[C@@H]1C[C@H]2CN(C(=O)c3ccco3)C[C@H]2N1C(C)C` gave a Percent Effect of 9.19%.
`CC1=Nc2c(c(=O)[nH]n2C2CCCCC2)C(c2cccnc2)S1` (stereo not given) was tested, and the Percent Effect was 2.7%.
With `CN1CCC(N(Cc2ccccc2F)C(=O)NCc2ccncc2)CC1` the Percent Effect was 5.95%.
Work on `COc1cc(C2SC(C)=Nc3c2c(=O)[nH]n3C2CCCC2)ccc1O` (stereo not given) yielded a Percent Effect of 3.78%.
For `O=C([C@@H]1CCO[C@@H]2CCN(CCc3ccccc3)C[C@@H]21)N1CCCC1`, the Percent Effect was 11.3%.
With `Cc1nn(CCO)c(C)c1CNC1CCOc2ccccc21` (stereo not given) the Percent Effect was -9.19%.
For `Cc1nc(NCC2CC2)nc2c1COCC21CCN(C(=O)C(C)(C)C)C1` (stereo not given), the Percent Effect was 8.11%.
For `CC1=Nc2c(c(=O)[nH]n2C2CCCC2)C(c2ccc(C(=O)O)cc2)S1` (stereo not given), the Percent Effect was 7.03%.
In the case of `CNC(=O)[C@H]1C[C@@H]2CN(C(=O)c3occc3C)C[C@@H]2N1S(C)(=O)=O`, the Percent Effect is reported as 2.7%.
Compound `CS(=O)(=O)NCCC(=O)N1CCCC1c1noc(C2CC2)n1` (stereo not given) has a Percent Effect of 11.3%.
Compound `COc1ncccc1CNC(=O)N(Cc1ccccc1F)C1CC1` has a Percent Effect of 5.95%.
Work on `CNC(=O)[C@H]1C[C@@H]2CN(C(=O)c3ccoc3)C[C@@H]2N1S(C)(=O)=O` yielded a Percent Effect of 10.3%.
In the case of `CN(CC(=O)N1CCCC1c1noc(C2CC2)n1)C1CC1` (stereo not given), the Percent Effect is reported as 5.95%.
With `O=C(Cn1nc2c(cc1=O)CSCC2)N[C@@H](Cc1ccccc1)C(=O)O` the Percent Effect was 11.3%.
`COc1ccc(CNCc2nnc3n2CC(C(F)(F)F)CC3)cc1` (stereo not given) gave a Percent Effect of 9.19%.
Compound `Cc1nn(C)c2c(=O)n(C(C)C)c(NCCc3ccccc3)nc12` has a Percent Effect of 8.11%.
`COc1ccc(OCC(O)CN2CCN(c3nccs3)CC2)cc1` (stereo not given) was tested, and the Percent Effect was -8.11%.
In the case of `CC(C)(C)n1cc(NC(=O)C2CN(Cc3ccccc3)CCO2)cn1` (stereo not given), the Percent Effect is reported as 0.54%.
In the case of `CC(=O)N[C@@H](C)C(=O)NCc1cccnc1Oc1ccccc1F`, the Percent Effect is reported as 2.7%.
Work on `Cc1noc(C)c1CN1CCC[C@]2(C[C@@H](Oc3ccccn3)CO2)C1` yielded a Percent Effect of -26.5%.
Compound `N#Cc1ccc(OCC(O)CN2CCN(c3nccs3)CC2)cc1` (stereo not given) has a Percent Effect of 5.95%.
Work on `CC(C)C(NC(=O)Cn1nc2c(cc1=O)CCCC2)C(=O)O` (stereo not given) yielded a Percent Effect of 7.03%.
Work on `Cc1ccc([C@@H]2CN(S(=O)(=O)N3CCC(C)CC3)C[C@H]2N(C)C)cc1` yielded a Percent Effect of 7.03%.
`Cc1cc(C)cc(OCC(O)CN2CCN(c3nccs3)CC2)c1` (stereo not given) was tested, and the Percent Effect was 4.87%.
`Cc1cc(C(=O)N2CCCC(c3nccn3Cc3cscn3)C2)on1` (stereo not given) was tested, and the Percent Effect was 9.19%.
In the case of `OC(CN(Cc1ccccc1)Cc1cccnc1)c1cccs1` (stereo not given), the Percent Effect is reported as -5.95%.
Compound `CN(C)C(=O)[C@@H]1CCO[C@@H]2CCN(CCOCc3ccccc3)C[C@H]21` has a Percent Effect of 2.7%.
`O=C(NC1CC1)[C@@H]1CCO[C@@H]2CCN(CCc3ccccc3)C[C@@H]21` gave a Percent Effect of 10.3%.
Compound `CCC(C(=O)NCc1ccncc1)N(c1cccc(Cl)c1)S(C)(=O)=O` (stereo not given) has a Percent Effect of -13.5%.
Compound `CN(Cc1ccco1)[C@@H]1CN(CC2CCOCC2)[C@@H]2CCCO[C@H]12` has a Percent Effect of 4.87%.
`COc1ccc(C(=O)N2C[C@@H](C(=O)O)[C@H](c3ccccc3)C2)c(O)c1` was tested, and the Percent Effect was 9.19%.
`CCn1c(NCc2ccccc2)nc2c(C)nn(C)c2c1=O` showed a Percent Effect of 8.11%.
`O=C(NCc1ccccn1)[C@]12COC[C@H]1CN(Cc1cccnc1)C2` was tested, and the Percent Effect was -5.95%.
Work on `CCn1ccnc1C1CCCN(C(=O)c2sc(C)nc2C)C1` (stereo not given) yielded a Percent Effect of 2.7%.
Compound `Cc1cc(NC(=O)C2CN(Cc3ccccc3)CCO2)ccn1` (stereo not given) has a Percent Effect of 3.78%.
In the case of `O=C(c1coc(CN2CCN(c3ccccc3F)CC2)n1)N1CC=CC1`, the Percent Effect is reported as 5.95%.
